This note sets out measurements from PubChem BioAssay (Tox21).

A number with no mark means an inactive call. Results filed as inconclusive are left out. Active and inactive are the calls of the source. Unless noted, the call rests on the fitted dose curve; in most records, active means well fitted curve in the direction sought with a large enough effect in the repeat runs; inconclusive means weak or mixed curves; inactive means no such curve, though single readings can be large; an effect the other way counts as inactive or inconclusive.

A short description of assay [1]: qHTS assay to identify small molecule agonists of H2AX (AID 1224845; active means well fitted activation curve with a large enough effect in the signal ratio in the repeat runs, not every such curve was filed as active; the % refers to the signal ratio). An outline of the steps:
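Wild-type CHO-K1 cells, plated overnight, exposed 3hr at 37C to 15 concentrations (0.76% DMSO final). Lysed, then HTRF anti-pH2AX (S139) cryptate and anti-H2AX-d2 antibodies, 24 hr room temperature; 665/620 nm emission read.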
(Quantitative high-throughput screening tests each substance at several concentrations.)

Assay [2] can be described thus: qHTS RealTime-Glo MT Cell Viability Assay in HepG2 cells - 24 hour (AID 1224867). Further: nearly all actives have a fitted effect of over 50% in size. An outline of the steps: (§1)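 HepG2 cells (600/well) were dispensed with RealTime-Glo reagents, incubated 5 h at 37 °C, then treated with compounds in DMSO for up to 40 h. Nonlytic NanoLuc luminescence reflecting viable cells was read at each stated time point.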
The nature of assay [3]: qHTS RealTime-Glo MT Cell Viability Assay in HEK293 cells - 32 hour (AID 1224868). Further: nearly all actives have a fitted effect of over 50% in size. Further: potency means the concentration at half of the fitted maximal effect. On activity change, negative = cytotoxic: top concentration of the series differs between compounds. An outline of the steps: (§2)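 HEK293 cells seeded with NanoLuc/prosubstrate reagent, rested 5 h at 37 C, then dosed and kept at 37 C up to 40 h. Nonlytic real-time luminescence from viable cells read at 0, 8, 16, 24, 32 and 40 h.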
Assay [4] is described as follows: A CellTox Green Cytotoxicity Assay to monitor cytotoxicity in HEK293 cells - 0 hour (AID 1224869). Further: nearly all actives have a fitted effect of over 50% in size. The method, boiled down:
(§3)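 HEK293 cells, 600/well, were preincubated 5 hours and then exposed to compounds at 37 C for up to 40 hours. A cell-impermeant cyanine dye staining dead-cell DNA was read by fluorescence at 0, 8, 16, 24, 32 and 40 h time points.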

A short description of assay [5]: qHTS RealTime-Glo MT Cell Viability Assay in HepG2 cells - 40 hour (AID 1224870). Further: nearly all actives have a fitted effect of over 50% in size. The method, boiled down:
(§4)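 HepG2 cells (600/well) mixed with RealTime-Glo MT reagent, settled 5 h at 37 C/5% CO2 before compound addition. Nonlytic NanoLuc luminescence from viable-cell prosubstrate reduction read repeatedly during 40 h treatment at 37 C.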

Assay [6] can be described thus: qHTS RealTime-Glo MT Cell Viability Assay in HEK293 cells - 16 hour (AID 1224872). The method, boiled down:
as §2

Assay [7] can be described thus: qHTS RealTime-Glo MT Cell Viability Assay in HepG2 cells - 8 hour (AID 1224873). Further: nearly all actives have a fitted effect of over 55% in size. The method, boiled down:
as §4

Assay [8] in a line: qHTS RealTime-Glo MT Cell Viability Assay in HEK293 cells - 40 hour (AID 1224874). Further: nearly all actives have a fitted effect of over 50% in size. Further: potency means the concentration at half of the fitted maximal effect. To be noted: RealTime-Glo luminescence; max response: stronger effect = lower value. An outline of the steps:
(§5)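 600 cells/well were plated with the nonlytic NanoLuc/prosubstrate reagent, pre-incubated 5 h, then given 23 nL of compound in DMSO. Incubation at 37 C for 40 h, with luminescence from viable-cell-reduced substrate read repeatedly from 0 h.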

Assay [9] is described as follows: A CellTox Green Cytotoxicity Assay to monitor cytotoxicity in HEK293 cells - 24 hour (AID 1224875). Further: nearly all actives have a fitted effect of over 45% in size. The method, boiled down: as §3
The nature of assay [10]: A CellTox Green Cytotoxicity Assay to monitor cytotoxicity in HepG2 cells - 16 hour (AID 1224876). Further: nearly all actives have a fitted effect of over 45% in size. Further: potency means the concentration at half of the fitted maximal effect. The method, boiled down:
(§6)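 HepG2 cells, 600/well, preincubated 5 h with CellTox Green dye, then exposed to Tox21 compounds in DMSO at 37 C for up to 40 h. Dead-cell DNA fluorescence read at the indicated time point.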

Assay [11] can be described thus: qHTS RealTime-Glo MT Cell Viability Assay in HepG2 cells - 32 hour (AID 1224877). Further: nearly all actives have a fitted effect of over 55% in size. The method, boiled down: as §1
Assay [12] is described as follows: A CellTox Green Cytotoxicity Assay to monitor cytotoxicity in HepG2 cells - 24 hour (AID 1224878). Further: nearly all actives have a fitted effect of over 45% in size. Further: potency means the concentration at half of the fitted maximal effect. An outline of the steps:
as §6

A short description of assay [13]: qHTS RealTime-Glo MT Cell Viability Assay in HEK293 cells - 0 hour (AID 1224880). Further: top concentration of the series differs between compounds; nearly all actives have a fitted effect of over 45% in size. An outline of the steps: as §5
A short description of assay [14]: A CellTox Green Cytotoxicity Assay to monitor cytotoxicity in HEK293 cells - 32 hour (AID 1224881). Further: nearly all actives have a fitted effect of over 40% in size. Further: potency means the concentration at half of the fitted maximal effect. The method, boiled down:
as §3

A short description of assay [15]: qHTS assay to identify small molecule agonists of H2AX - cell viability counter screen (AID 1224847; calls by dose curve; further: top concentration of the series differs between compounds; nearly all actives have a fitted effect of over 30% in size). The method, boiled down:
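Read-out: CellTiter-Glo luminescence, 30 min RT. Cells: wild-type CHO-K1, 1000/well, 10% FBS, plated overnight at 37C. Treatment: 15 concentrations, 3 hr, 37C, 0.76% DMSO.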

The nature of assay [16]: A CellTox Green Cytotoxicity Assay to monitor cytotoxicity in HEK293 cells - 40 hour (AID 1224871). Further: nearly all actives have a fitted effect of over 45% in size. Further: potency means the concentration at half of the fitted maximal effect. The method, boiled down: as §3
Assay [17] is described as follows: qHTS assay to identify small molecule agonists of the hypoxia (HIF-1) signaling pathway (AID 1224846; active means well fitted activation curve with a large enough effect in the signal ratio in the repeat runs, not every such curve was filed as active; the % refers to the signal ratio). The method, boiled down:
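HRE-bla ME-180 beta-lactamase reporter cells in medium with 0.5% dialyzed FBS, pre-incubated 5 h then exposed to compounds 17 h at 37C, 5% CO2; reporter induction read with CCF4-AM FRET substrate.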

Assay [18] in a line: A CellTox Green Cytotoxicity Assay to monitor cytotoxicity in HepG2 cells - 40 hour (AID 1224879). Further: nearly all actives have a fitted effect of over 40% in size. Further: potency means the concentration at half of the fitted maximal effect. The method, boiled down: as §6
Assay [19] is described as follows: qHTS assay to identify small molecule antagonists of the estrogen related receptor (ERR) signaling pathway from Tox21 library (AID 1224848). Further: nearly all actives have a fitted effect of over 50% in size. The method, boiled down: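 ERR reporter cell line (from NTP) seeded 2,000 cells/well, rested 6 h at 37 C/5% CO2, then pin-dosed with compounds in DMSO. After 18 h at 37 C, ONE-Glo added; luminescence read after 30 min at room temperature.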

A short description of assay [20]: qHTS assay to identify small molecule agonists of the estrogen related receptor (ERR) signaling pathway from Tox21 library (AID 1224849; calls by dose curve; further: nearly all actives have a fitted effect of over 15% in size). Conditions: ERR reporter cell line, ONE-Glo luciferase, 18 h; at 92.4 µM (top of the series) unless noted. An outline of the steps: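 ERR reporter cells (NTP line) pre-incubated 6 hours at 37 C, then exposed to compounds for 18 hours at 37 C. ONE-Glo luciferase luminescence was read after 30 minutes at room temperature.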
On the % scale 0 is the no-effect control and ±100 the full control effect.

For `CC(C(=O)O)c1ccc(-c2ccccc2)c(F)c1` (configuration not stated), the Potency entry in assay [1], in assay [2], in assay [3], in assay [4], in assay [5] and in assay [6] was “inactive” each time. The Potency result in assay [7], in assay [9], in assay [11], in assay [13] and in [14] was “inactive” throughout. In addition, the max response in assay [8] was -0.192%. Further, the Potency in assay [10] is 49 µM (active); in [12], 54.9 µM (active).
In the case of `O=C(Nc1ccccc1)OCC(CN1CCCCC1)OC(=O)Nc1ccccc1` (configuration not stated), the Potency entry in [1], in assay [15], in assay [2], in [4], in [5] and in assay [16] was “inactive” each time. Besides, the Potency entry in assay [7], in [9], in assay [11], in assay [13] and in assay [14] was “inactive” each time. Besides, the Potency in [3] was 21.3 µM (active).
For `CC(Cc1cccc(C(F)(F)F)c1)NCCOC(=O)c1ccccc1` (configuration not stated), the Potency entry in assay [1], in assay [2], in assay [4], in assay [5], in assay [7] and in [9] was “inactive” each time. The Potency result in assay [11] and in assay [13] was “inactive” each time. Moreover, the result in assay [17] was inactive. For the same compound, the Potency in [16] and in assay [14] was 21.3 µM (active) in each case.
On to `COCCCCCCCCOCCC[Si](C)(O[Si](C)(C)C)O[Si](C)(C)C`, for which the Potency entry in assay [1], in assay [2], in [4], in [5], in assay [7] and in [9] was “inactive” throughout. Besides, the Potency result in assay [10], in [11], in [12] and in assay [13] was “inactive” each time. The compound was called inactive in assay [17]. The Potency is 3.89 µM (active) in assay [3], 2.75 µM (active) in [8] and 21.9 µM (active) in [18].
As to `Oc1ccc(O)c2c(O)cccc12`, the Potency entry in assay [1], in [15], in assay [19], in assay [3], in assay [4] and in assay [5] was “inactive” in each case. Moreover, the Potency entry in assay [16], in [7], in [9], in assay [10], in assay [11] and in [12] was “inactive” each time. In addition, the Potency result in assay [13] and in assay [14] was “inactive” throughout. Further, the activity change, positive = activation in assay [20] was 1.72%. In addition, in assay [8], the max response is -0.428%.
Regarding `N#CCCNCCC#N`, the Potency entry in [1], in [15], in [2], in [3], in assay [4] and in assay [5] was “inactive” throughout. For the same compound, the Potency result in assay [6], in [7], in assay [9], in [10], in assay [11] and in [12] was “inactive” throughout. The Potency result in [18], in [13] and in assay [14] was “inactive” in each case. In assay [8], the max response was 6.76%.
`C[C@H](CCC(=O)O)[C@H]1CC[C@H]2[C@@H]3[C@H](O)C[C@@H]4C[C@H](O)CC[C@]4(C)[C@H]3CC[C@]12C`: the Potency result in [1], in [15], in assay [19], in assay [4], in [5] and in assay [7] was “inactive” each time. Further, the Potency entry in assay [9], in assay [10], in assay [11], in assay [12], in assay [13] and in assay [14] was “inactive” in each case.
Regarding `NC[C@H]1O[C@H](O[C@H]2[C@H](O)[C@@H](O[C@H]3O[C@H](CO)[C@@H](O)[C@H](N)[C@H]3O)[C@H](N)C[C@@H]2N)[C@H](O)[C@@H](O)[C@@H]1O`, the activation (H2AX phosphorylation) in assay [1] is -0.622% [at 14 µM]. In addition, the activity change, negative = cytotoxicity in [15] was 4.56% [at 14 µM]; in assay [6] it was 8.96% [at 6.97 µM]; in assay [13], 12.9% [at 6.97 µM]. Moreover, the activity change, positive = activation in [20] is 8.77% [at 8.39 µM]. Moreover, the results for the activity change, negative = cytotoxic in assay [3], in [5] and in [11] were 12.4% [at 6.97 µM], -6.23% [at 6.97 µM] and -15.9% [at 6.97 µM], respectively. Moreover, the cytotoxicity in [4] is 6.99% [at 6.97 µM]; in assay [12] it was 10.9% [at 6.97 µM]. In addition, the cytotoxicity increase in [16] was 9.35% [at 6.97 µM]; in assay [10] it was 10.8% [at 6.97 µM]; in assay [18], 9.32% [at 6.97 µM]; in assay [14] it was 10.5% [at 6.97 µM]. In addition, the viability change, negative = cytotoxic in [7] is 5.97% [at 6.97 µM]. Also, the max response in [8] is 12.1%. Also, in assay [9], the activity change is 8.95% [at 6.97 µM, stronger effect = higher value].
